Reference: PubChem BioAssay (NCATS)
Records with an inconclusive call do not appear. A call without a number means that no potency is given here. Unmarked numbers belong to inactive results. Active and inactive are the calls of the source. The call rests on the fitted dose curve; in most records, active means well fitted cell-killing curve with a large enough effect; inconclusive means small, poorly fitted or top-dose-only effect, or effect the other way; inactive means no such curve, though single readings can be large or run the other way.

Assay: Viability qHTS for spleen associated tyrosine kinase inhibitor (SYKi) naive MV4-11 cells (AID 1963823); further: nearly all actives have a fitted effect of over 40% in size
Details: MV4-11 AML viability, CellTiter-Glo luminescence, 72 h; series mostly up to 45 µM
Outline: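 Luminescence from CellTiter-Glo, developed 10 min at room temperature, gave viability of MV4-11 cells never exposed to SYK inhibitor. Cells (500/well) had been incubated with compounds for 72 hr under standard culture conditions.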
Potency means the concentration at half of the fitted maximal effect.

Compound | Potency | viability (% of control)
C=C1C(=O)O[C@H]2C3=C(C)CCC[C@]3(C)C(=O)C[C@@H]12 | 1300 nM (active) | –
CC(C)C(O)(CO)CCO[C@@H]1O[C@H](CO[C@H]2OC[C@](O)(CO)[C@H]2O)[C@@H](O)[C@H](O)[C@H]1O (stereo partly specified) | inactive | –
CC1CCC2C(C)(C)[C@H](O)CC[C@]2(C)C12Cc1c(O)cc3c(c1O2)CN(C(CCC(=O)O)C(=O)O)C3=O (stereo partly specified) | inactive | –
COc1cc([C@H]2OC[C@](O)(Cc3ccc(O[C@@H]4O[C@H](CO)[C@@H](O)[C@H](O)[C@H]4O)c(OC)c3)[C@@H]2CO)ccc1O | inactive | –
COc1cc(CO)ccc1O[C@@H]1O[C@H](CO)[C@@H](O)[C@H](O)[C@H]1O | inactive | –
C=CC(C)(CCC=C(C)C)O[C@@H]1O[C@H](CO)[C@@H](O)[C@H](O)[C@H]1O (stereo partly specified) | inactive | –
COc1ccc2c(c1)O[C@H](O[C@@H]1O[C@H](CO)[C@@H](O)[C@H](O)[C@H]1O)C(=O)N2 | inactive | –
COc1cc(/C=C/C(=O)O[C@H]2C[C@@H]3C(C(=O)O)=CO[C@@H](O[C@@H]4O[C@H](CO)[C@@H](O)[C@H](O)[C@H]4O)[C@@H]3[C@H]2C)ccc1O | inactive | –
CCN1CCN(Cc2ccc(C(=O)Nc3ccc(C)c(Oc4ccc5c(c4)CC(=O)N5)c3)cc2C(F)(F)F)CC1 | 5800 nM (active) | –
NC1CCCCN(c2c(F)cc3c(=O)c(C(=O)O)cn(C4CC4)c3c2Cl)C1 (stereo unspecified) | inactive | –
CC(C)C(C#N)O[C@@H]1O[C@H](CO[C@@H]2O[C@@H](C)[C@H](O)[C@@H](O)[C@H]2O)[C@@H](O)[C@H](O)[C@H]1O (stereo partly specified) | inactive | –
OC[C@H]1O[C@@H](OCCc2ccccc2)[C@H](O)[C@@H](O)[C@@H]1O | inactive | –
COc1c2c(c(C)c3c1C(=O)OC3)OC1(C)CC(O)C3(O)C(C)(C)OC(=O)CCC3(C)C1C2 (stereo unspecified) | inactive | –
C=C(C)C(=O)O[C@H]1C[C@@](C)(O)C(=O)CC(O)/C(C)=C\[C@H]2OC(=O)C(=C)[C@H]12 (stereo partly specified) | 1610 nM (active) | –
CC1(C)CC[C@]23CO[C@@]4(CCC5[C@@]6(C)CC[C@H](O[C@@H]7OC[C@H](O[C@@H]8O[C@H](CO)[C@@H](O)[C@H](O)[C@H]8O)[C@H](O)[C@H]7O[C@@H]7O[C@H](CO)[C@@H](O[C@@H]8O[C@H](CO)[C@@H](O)[C@H](O)[C@H]8O)[C@H](O)[C@H]7O)[C@@](C)(CO)C6CC[C@@]5(C)[C@]4(C)C[C@H]2OC2OCC(O)C(O)C2O)C3C1 (stereo partly specified) | 1950 nM (active) | –
CC1(C)C[C@@H]2[C@H](C1)[C@@]1(C)C[C@]13C(O)OC[C@]3(O)[C@H]2O (stereo partly specified) | inactive | –

Compound | Potency | viability (% of control)
O=C(O)CC(CCc1ccccc1)OC1OC(CO)C(O)C(O)C1O (stereo unspecified) | inactive | –
COc1cc2c(c(OC)c1O)C(c1ccc(O)cc1)C1C(=O)OC3C(COC(=O)C1=C2)OC(CO)(OC1OC(COC(=O)/C=C/c2ccc(OC4OC(C)C(O)C(O)C4O)cc2)C(O)C(O)C1O)C3O (stereo unspecified) | – | 95.6% [at 9.25 µM]
C[C@@H]1O[C@@H](O[C@H]2[C@H](O)[C@@H](O)[C@H](OC(=O)[C@]34CCC(C)(C)C[C@H]3C3=CCC5[C@@]6(C)CC[C@H](O[C@@H]7O[C@H](C(=O)O)[C@@H](O)[C@H](O)[C@H]7O)C(C)(C)C6CC[C@@]5(C)[C@]3(C)CC4)O[C@@H]2CO)[C@H](O)[C@H](O)[C@H]1O (stereo partly specified) | – | 72.1% [at 9.25 µM]
CC1(C)COC(=O)[C@@H]1O[C@@H]1O[C@H](CO)[C@@H](O)[C@H](O)[C@H]1O | inactive | –
C=C(C(=O)O)C1CCC2(C)CCC(O)C(C)(O)C2C1 (stereo unspecified) | inactive | –
CN(Cc1ccc(C(C)(C)C)cc1)Cc1cccc2ccccc12 | inactive | –
C/C(=C\CCC(C)(C)O)CCO[C@@H]1O[C@H](CO[C@@H]2O[C@@H](C)[C@H](O)[C@@H](O)[C@H]2O)[C@@H](O)[C@H](O)[C@H]1O | inactive | –
CCc1c(C)nc2c(-c3cnn(-c4cc(CO)ccn4)c3)c[nH]n2c1=O | inactive | –
CCC1=CC2CN(C1)Cc1c([nH]c3ccccc13)[C@@](C(=O)OC)(c1cc3c(cc1OC)N(C)[C@H]1[C@@](O)(C(=O)OC)[C@H](OC(C)=O)[C@]4(CC)C=CCN5CC[C@]31[C@@H]54)C2 (stereo partly specified) | 25.2 nM (active) | –
CC(/C=C/[C@]1(O)[C@@]2(C)CO[C@@]1(C)C[C@@H](O)C2)=C\C(=O)O[C@@H]1O[C@H](CO)[C@@H](O)[C@H](O)[C@H]1O | inactive | –
CC1CCC2C(=CCC(O)C2(C)C)C1(C)Cc1c(O)cc(CO)c(C=O)c1O (stereo unspecified) | 10100 nM (active) | –
C=CC(C)(O)CC[C@@H]1[C@@]2(C)CCCC(C)(C)C2CC[C@@]1(C)O (stereo partly specified) | 25900 nM (active) | –
CC1CC(=O)C2=C(C1)C1OC1C1(O)C2C(=O)c2cccc(O)c2C1O (stereo unspecified) | inactive | –
CCN1CCN(c2ccc(Nc3ccc(-c4ccc(C(N)=O)cc4)n4ncnc34)cc2)CC1 | 517 nM (active) | –
CC(=O)C1(C)CCC2C3C=C(C)C4=CC(=O)CCC4(C)C3CCC21C (stereo unspecified) | 5800 nM (active) | –
